# Laboratory results as given in PubChem BioAssay (NCI).
# This is part of a sample that, as a whole, favours compounds with a hit. Of some 83,000 tested, about 20% had one in any assay.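 Single-concentration screen, 48 h exposure, 96-well plates. Endpoint: percent growth. Below 10 = active.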 A number with no mark means an inactive call. Calls of active or inactive are those of the source.
# What was measured:
# Assay in all cases: NCI-60 one-dose screen, 48 h (100 = growth as untreated, 0 = no growth, -100 = all killed)
# HCT-15 colon = settings: 10 µM unless noted
# SNB-75 CNS = settings: 10 µM
# SNB-19 CNS = settings: 10 µM unless noted
# U251 CNS = settings: 10 µM unless noted
# PC-3 prostate = settings: 10 µM unless noted
# UACC-62 melanoma = settings: 10 µM unless noted
# LOX IMVI melanoma = settings: 10 µM unless noted
# SK-MEL-28 melanoma = settings: 10 µM unless noted
# SK-MEL-2 melanoma = settings: 10 µM unless noted
# EKVX NSCLC = settings: 10 µM unless noted
# SN12C renal = settings: 10 µM unless noted
# UO-31 renal = settings: 10 µM unless noted
# TK-10 renal = settings: 10 µM unless noted
# A498 renal = settings: 10 µM unless noted
# CCRF-CEM leukemia = settings: 10 µM unless noted
# MOLT-4 leukemia = settings: 10 µM unless noted
# SK-MEL-5 melanoma = settings: 10 µM unless noted
# ACHN renal = settings: 10 µM unless noted
# CAKI-1 renal = settings: 10 µM unless noted
Compound,growth (HCT-15 colon),growth (SNB-75 CNS) [%],growth (SNB-19 CNS) [%],growth (U251 CNS),growth (PC-3 prostate),growth (UACC-62 melanoma) [%],growth (LOX IMVI melanoma),growth (SK-MEL-28 melanoma) [%],growth (SK-MEL-2 melanoma) [%],growth (EKVX NSCLC) [%],growth (SN12C renal) [%],growth (UO-31 renal),growth (TK-10 renal) [%],growth (A498 renal),growth (CCRF-CEM leukemia),growth (MOLT-4 leukemia),growth (SK-MEL-5 melanoma),growth (ACHN renal) [%],growth (CAKI-1 renal) [%]
COc1ccc2c(c1)C(c1cc(OC)c3c(c1)OCO3)C1=C(COC1=O)N2 (stereo unspecified),26.2%,43.6,35.2,20.3%,21.9%,46.7,20.1%,60,33.2,41.1,28,62%,60.8,30%,7.1% (active),16.5%,,,
NC1=NN(O)C2=CC([N+](=O)[O-])C=CC2=N1 (stereo unspecified),101%,99.5,119,109%,86.5%,122,83.7%,117,,99.5,112,93.3%,121,109%,,111%,109%,105,93.8
CCOC(=O)C1=C(C)NC(C)=C(C(=O)OCC)C1(C)C,101%,87.3,98.1,107%,98.2%,98.7,104%,,,108,97,100%,109,108%,94.4%,97%,97.7%,106,107
COc1ccc2[nH]c(=O)c3c4ccccc4cn3c2c1,9.19% (active),56.5,,9.8% (active),7.65% (active),28.2,4.23% (active),54.7,50.5,39.1,21.5,9.09% (active),16.9,50.3%,-31.2% (active),6.08% (active),35.1%,23.2,
CC1CCC(C)N(C)C1 (stereo unspecified),117%,89.7,98.6,107%,87.5%,99.7,95.9%,107,,112,92.8,84.6%,102,76.5%,93.9%,92.5%,107%,105,101
CC(=O)Nc1scc[n+]1Cc1ccccc1,101%,106,110,106%,94.2%,114,87.9%,109,,103,111,91.1%,113,112%,90.1%,94.1%,117%,107,87.4
O=c1cc/c(=N\Nc2ccccc2)c(=O)/c1=N/Nc1ccccc1,104%,106,111,104%,63.6%,101,89%,,126,100,112,97.5%,170,93%,86.7%,106%,87%,99.7,
COc1ccc(CCNC2=CC(=O)CCC2)cc1OC,108%,92.9,105,107%,93%,109,96.3%,111,,110,102,81.2%,115,105%,102%,76.2%,101%,110,102
COc1ccc(C(=O)c2cc(OC)c3c(c2)OCO3)cc1O,19.1%,30.6,,27.9%,29.4%,43.6,26.7%,65.6,71.7,58.4,31.4,46.6%,66,61.9%,16.5%,17.8%,-52% (active),,55.5
O=C1CCCCC1(c1ccccc1)c1ccccc1,91.3%,88.8,100,108%,,99.7,94%,95.6,100,91.2,104,98.8%,,,101%,105%,99.1%,101,82.4
Cc1ccc(Nc2nnc(-c3ccc(Cl)cc3)o2)c(C)c1,44.7%,78.7,95.8,83.8%,92.1%,70.8,75.9%,76.8,67.9,,97.7,82.6%,102,81.6%,83.3%,61.7%,92.7%,95.7,
O=C(c1ccccc1)C1OC1c1ccc([N+](=O)[O-])cc1 (stereo unspecified),70.8%,70,95.3,64.8%,63.2%,71.4,29%,97.4,,89.2,76.7,136%,50,110%,35.1%,76.2%,52.7%,75.3,72.7
O=S(=O)(CC(O)(c1ccccc1)c1ccccc1)CC(O)(c1ccccc1)c1ccccc1,96.4%,58.4,83.2,70.7%,80.4%,93.7,76%,,109,73.8,90.1,92.9%,107,98.7%,64.8%,96.7%,88.6%,78.1,66.9
CNC(=S)NNC(=O)C1CC1,105%,96.5,106,109%,102%,111,99.9%,113,,105,109,77.5%,119,109%,97.3%,85.1%,105%,106,96
COc1cc2c(c(OC)c1OC)-c1ccc(N)c(=O)cc1[C@@H](NC(C)=O)CC2,11.8%,33.8,34.2,18%,29.3%,30.8,25%,61.8,,51.4,27.6,40%,33.4,-12.7% (active),21.6%,20.7%,-54.3% (active),27.5,19.1
CC(=O)Nc1ccc(S(=O)(=O)n2ccc(-c3ccc4c(c3)CCC(C)(C)O4)n2)cc1,59.3%,81.4,73.3,66%,44.4%,62.4,64.1%,93.1,53.5,,89,67.9%,55.1,21.9%,55.4%,50.7%,26.3%,79.3,48.8
CCc1cnc(=S)n(-c2ccccc2)c1,103%,117,107,117%,98.7%,109,95.4%,114,,,103,97%,122,117%,129%,125%,117%,99.6,
COc1cc(C2C3=C(COC3=O)Nc3cc4c(cc32)OCO4)cc2c1OCO2 (stereo unspecified),9.19% (active),42.2,31,18.5%,24%,41.3,16%,,41.6,44.6,23.4,51%,55,21.3%,8.12% (active),12.1%,-60.6% (active),,44.1
